Assay results taken from the supplement of paper PMC10849652.
About 7,900 targets were measured; listed, in parts, are those with a hit and a random draw of the rest. About 0.6% of all pairs of compound and target were hits. A number with no mark means an inactive call.

Experiments:
Assay in all cases: log2 fold change, soluble protein after heating vs DMSO (PISA); higher = thermal stabilisation; K562 cells, 10 uM, 30 min; active = over 0.2 and 3.5 SD of the protein, either way, in both replicates (recomputed)
[1] = compound: COC1=CC=C(C=C1)CN2C=CC3=C2C=C(C=C3)C(=O)NO
Procedure, shortened: (§1)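 Soluble protein was defined as the supernatant after 21,000xg for 90 min. It came from K562 cells at 2×10^6 cells/mL given 10 μM compound for 30 min, heated in aliquots for 3 min across 48°C-58°C, pooled, and extracted in PBS with 0.5% NP-40 at 4°C, and was quantified by TMTpro 16plex LC-MS/MS with equalised channel sums. Thermal stability against control samples, from duplicates, is reported as log2 fold change.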

filanesib = compound: CON(C)C(=O)N1N=C(c2cc(F)ccc2F)S[C@@]1(CCCN)c1ccccc1 [filanesib]
Procedure, shortened: as §1

zotarolimus = compound: CO[C@H]1C[C@@H]2CC[C@@H](C)[C@@](O)(O2)C(=O)C(=O)N2CCCC[C@H]2C(=O)O[C@H]([C@H](C)C[C@@H]2CC[C@H](n3cnnn3)[C@H](OC)C2)CC(=O)[C@H](C)/C=C(\C)[C@@H](O)[C@@H](OC)C(=O)[C@H](C)C[C@H](C)/C=C/C=C/C=C/1C [zotarolimus]
Procedure, shortened: as §1

idasanutlin = compound: COc1cc(C(=O)O)ccc1NC(=O)[C@@H]1N[C@@H](CC(C)(C)C)[C@](C#N)(c2ccc(Cl)cc2F)[C@H]1c1cccc(Cl)c1F [idasanutlin]
Procedure, shortened: as §1

alisertib = compound: COc1cc(Nc2ncc3c(n2)-c2ccc(Cl)cc2C(c2c(F)cccc2OC)=NC3)ccc1C(=O)O [alisertib]
Procedure, shortened: as §1

[2] = compound: COc1cc2nc(-c3cc(F)ccc3O)nc(N[C@@H]3CNC[C@H]3C(C)(C)O)c2cc1OC
Procedure, shortened: as §1

gefitinib = compound: COc1cc2ncnc(Nc3ccc(F)c(Cl)c3)c2cc1OCCCN1CCOCC1 [gefitinib]
Procedure, shortened: as §1

[3] = compound: COc1cccc2cc(-c3nc([C@H]4CC[C@H](C(=O)O)CC4)n4ncnc(N)c34)[nH]c12
Procedure, shortened: as §1

lapatinib = compound: CS(=O)(=O)CCNCc1ccc(-c2ccc3ncnc(Nc4ccc(OCc5cccc(F)c5)c(Cl)c4)c3c2)o1 [lapatinib]
Procedure, shortened: as §1

pictilisib = compound: CS(=O)(=O)N1CCN(Cc2cc3nc(-c4cccc5[nH]ncc45)nc(N4CCOCC4)c3s2)CC1 [pictilisib]
Procedure, shortened: as §1

Chain of UniProt Q6Y7W6 (Q6Y7W6 whole entry, looked up): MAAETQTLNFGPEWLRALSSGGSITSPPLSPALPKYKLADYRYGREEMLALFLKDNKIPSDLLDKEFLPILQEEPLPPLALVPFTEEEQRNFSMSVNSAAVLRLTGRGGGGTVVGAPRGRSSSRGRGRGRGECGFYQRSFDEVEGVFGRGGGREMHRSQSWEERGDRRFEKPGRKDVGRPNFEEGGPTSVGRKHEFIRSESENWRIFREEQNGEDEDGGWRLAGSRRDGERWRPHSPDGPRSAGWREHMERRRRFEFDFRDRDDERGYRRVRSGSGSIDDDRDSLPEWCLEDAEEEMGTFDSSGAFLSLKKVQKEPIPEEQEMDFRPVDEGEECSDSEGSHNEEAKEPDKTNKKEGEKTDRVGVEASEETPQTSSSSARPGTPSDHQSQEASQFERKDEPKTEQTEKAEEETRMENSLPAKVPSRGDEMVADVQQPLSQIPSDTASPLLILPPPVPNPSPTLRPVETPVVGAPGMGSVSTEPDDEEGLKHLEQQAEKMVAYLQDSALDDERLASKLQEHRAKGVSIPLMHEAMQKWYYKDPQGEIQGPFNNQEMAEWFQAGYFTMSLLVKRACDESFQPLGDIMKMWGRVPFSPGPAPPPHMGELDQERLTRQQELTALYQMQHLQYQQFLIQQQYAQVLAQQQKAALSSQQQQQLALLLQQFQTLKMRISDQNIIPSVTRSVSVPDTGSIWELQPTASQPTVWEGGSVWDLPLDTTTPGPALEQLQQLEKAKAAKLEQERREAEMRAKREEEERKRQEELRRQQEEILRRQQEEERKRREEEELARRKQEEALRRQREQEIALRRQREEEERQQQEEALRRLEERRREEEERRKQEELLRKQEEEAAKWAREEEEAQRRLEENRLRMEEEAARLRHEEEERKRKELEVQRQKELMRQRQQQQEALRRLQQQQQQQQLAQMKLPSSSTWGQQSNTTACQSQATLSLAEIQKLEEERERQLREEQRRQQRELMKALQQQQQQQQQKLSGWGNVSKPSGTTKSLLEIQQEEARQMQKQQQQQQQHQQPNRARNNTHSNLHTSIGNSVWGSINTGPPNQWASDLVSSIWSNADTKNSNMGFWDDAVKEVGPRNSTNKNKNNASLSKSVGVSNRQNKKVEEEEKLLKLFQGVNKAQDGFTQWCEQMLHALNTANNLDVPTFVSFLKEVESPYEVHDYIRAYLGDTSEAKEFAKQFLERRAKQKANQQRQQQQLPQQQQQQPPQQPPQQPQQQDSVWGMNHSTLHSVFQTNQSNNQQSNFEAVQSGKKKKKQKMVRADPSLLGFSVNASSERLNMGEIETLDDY
Chain of UniProt P07686 (P07686 whole entry, looked up): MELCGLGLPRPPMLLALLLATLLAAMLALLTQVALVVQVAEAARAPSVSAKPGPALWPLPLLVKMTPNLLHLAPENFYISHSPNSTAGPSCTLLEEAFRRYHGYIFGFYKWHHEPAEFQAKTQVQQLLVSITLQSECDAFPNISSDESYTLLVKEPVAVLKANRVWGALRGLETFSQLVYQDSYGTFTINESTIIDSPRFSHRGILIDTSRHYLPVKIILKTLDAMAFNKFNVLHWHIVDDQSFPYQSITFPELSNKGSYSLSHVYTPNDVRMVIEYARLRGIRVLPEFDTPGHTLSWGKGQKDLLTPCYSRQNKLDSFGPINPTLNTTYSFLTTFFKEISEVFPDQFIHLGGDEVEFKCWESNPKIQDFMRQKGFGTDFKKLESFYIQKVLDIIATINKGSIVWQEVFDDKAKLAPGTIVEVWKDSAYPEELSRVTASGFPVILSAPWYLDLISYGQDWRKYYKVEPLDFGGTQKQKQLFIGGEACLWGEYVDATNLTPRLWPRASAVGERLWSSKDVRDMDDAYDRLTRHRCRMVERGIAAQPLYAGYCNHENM
Chain of UniProt P78417 (P78417 whole entry, looked up): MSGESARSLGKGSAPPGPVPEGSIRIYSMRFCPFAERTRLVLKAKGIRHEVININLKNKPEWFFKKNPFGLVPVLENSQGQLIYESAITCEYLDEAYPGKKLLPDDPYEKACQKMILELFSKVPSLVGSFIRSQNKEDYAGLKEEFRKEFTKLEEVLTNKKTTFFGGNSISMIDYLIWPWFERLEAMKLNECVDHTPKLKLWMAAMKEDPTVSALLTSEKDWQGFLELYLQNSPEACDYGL
Chain of UniProt Q9Y5Q8 (Q9Y5Q8 whole entry, looked up): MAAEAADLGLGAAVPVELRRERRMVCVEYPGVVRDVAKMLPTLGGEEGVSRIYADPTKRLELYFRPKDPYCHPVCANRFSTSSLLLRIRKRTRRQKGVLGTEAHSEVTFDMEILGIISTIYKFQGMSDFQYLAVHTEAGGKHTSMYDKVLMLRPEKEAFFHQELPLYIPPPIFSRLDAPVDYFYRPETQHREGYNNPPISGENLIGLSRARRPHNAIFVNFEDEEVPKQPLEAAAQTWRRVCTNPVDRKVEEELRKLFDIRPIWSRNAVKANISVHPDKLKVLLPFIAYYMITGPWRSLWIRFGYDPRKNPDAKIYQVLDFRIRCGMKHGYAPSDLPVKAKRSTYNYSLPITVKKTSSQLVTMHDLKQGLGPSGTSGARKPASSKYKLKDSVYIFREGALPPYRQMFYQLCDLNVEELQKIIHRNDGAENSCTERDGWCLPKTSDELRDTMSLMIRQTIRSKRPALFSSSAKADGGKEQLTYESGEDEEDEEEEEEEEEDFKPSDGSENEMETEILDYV
Chain of UniProt O00291 (O00291 whole entry, looked up): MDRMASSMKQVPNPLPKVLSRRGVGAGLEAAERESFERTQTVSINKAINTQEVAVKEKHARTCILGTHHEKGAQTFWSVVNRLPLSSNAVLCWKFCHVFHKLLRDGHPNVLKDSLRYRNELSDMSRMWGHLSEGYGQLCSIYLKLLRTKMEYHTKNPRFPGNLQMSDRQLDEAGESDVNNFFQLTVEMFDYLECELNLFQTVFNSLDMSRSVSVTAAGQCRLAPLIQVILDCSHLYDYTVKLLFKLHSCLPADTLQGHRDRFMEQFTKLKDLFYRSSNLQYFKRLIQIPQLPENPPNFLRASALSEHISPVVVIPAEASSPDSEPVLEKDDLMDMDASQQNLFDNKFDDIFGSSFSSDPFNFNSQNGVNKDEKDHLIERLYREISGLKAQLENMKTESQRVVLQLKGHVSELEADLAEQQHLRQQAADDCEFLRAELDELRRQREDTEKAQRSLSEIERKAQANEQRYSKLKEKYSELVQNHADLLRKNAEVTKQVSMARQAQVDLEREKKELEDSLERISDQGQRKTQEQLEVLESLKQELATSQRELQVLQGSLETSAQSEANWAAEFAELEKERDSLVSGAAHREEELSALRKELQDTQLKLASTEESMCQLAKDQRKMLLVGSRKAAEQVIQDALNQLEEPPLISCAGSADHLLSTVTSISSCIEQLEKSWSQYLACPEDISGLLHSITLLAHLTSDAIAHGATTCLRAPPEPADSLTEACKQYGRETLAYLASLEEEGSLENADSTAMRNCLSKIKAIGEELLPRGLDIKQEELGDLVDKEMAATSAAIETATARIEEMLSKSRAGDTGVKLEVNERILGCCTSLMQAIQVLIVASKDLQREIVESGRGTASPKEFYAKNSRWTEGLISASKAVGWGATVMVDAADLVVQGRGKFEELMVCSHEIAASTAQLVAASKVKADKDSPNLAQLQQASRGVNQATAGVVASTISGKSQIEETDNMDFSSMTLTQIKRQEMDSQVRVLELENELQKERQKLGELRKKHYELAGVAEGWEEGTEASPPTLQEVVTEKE
Chain of UniProt P29083 (P29083 whole entry, looked up): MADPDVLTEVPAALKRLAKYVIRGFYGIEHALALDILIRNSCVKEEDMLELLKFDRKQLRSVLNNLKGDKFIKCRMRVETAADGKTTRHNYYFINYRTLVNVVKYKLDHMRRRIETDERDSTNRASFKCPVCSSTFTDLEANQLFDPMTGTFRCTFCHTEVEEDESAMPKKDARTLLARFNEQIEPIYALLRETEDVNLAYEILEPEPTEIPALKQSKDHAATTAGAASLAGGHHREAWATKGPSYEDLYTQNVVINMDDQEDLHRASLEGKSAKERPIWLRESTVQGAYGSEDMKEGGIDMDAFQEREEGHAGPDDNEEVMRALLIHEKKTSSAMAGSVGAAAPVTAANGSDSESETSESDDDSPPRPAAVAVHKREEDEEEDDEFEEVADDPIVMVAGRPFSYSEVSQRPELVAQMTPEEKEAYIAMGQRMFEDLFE
Chain of UniProt P08754 (P08754 whole entry, looked up): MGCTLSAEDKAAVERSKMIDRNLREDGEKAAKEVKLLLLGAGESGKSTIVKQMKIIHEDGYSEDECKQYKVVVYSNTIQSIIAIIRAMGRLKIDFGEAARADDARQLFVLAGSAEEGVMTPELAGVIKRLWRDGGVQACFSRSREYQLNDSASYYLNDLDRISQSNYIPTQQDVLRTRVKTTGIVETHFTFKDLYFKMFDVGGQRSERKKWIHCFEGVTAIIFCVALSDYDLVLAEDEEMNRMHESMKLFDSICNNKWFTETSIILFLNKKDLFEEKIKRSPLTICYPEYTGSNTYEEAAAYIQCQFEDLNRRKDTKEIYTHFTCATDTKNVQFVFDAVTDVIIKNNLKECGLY
Chain of UniProt Q9BYC5 (Q9BYC5 whole entry, looked up): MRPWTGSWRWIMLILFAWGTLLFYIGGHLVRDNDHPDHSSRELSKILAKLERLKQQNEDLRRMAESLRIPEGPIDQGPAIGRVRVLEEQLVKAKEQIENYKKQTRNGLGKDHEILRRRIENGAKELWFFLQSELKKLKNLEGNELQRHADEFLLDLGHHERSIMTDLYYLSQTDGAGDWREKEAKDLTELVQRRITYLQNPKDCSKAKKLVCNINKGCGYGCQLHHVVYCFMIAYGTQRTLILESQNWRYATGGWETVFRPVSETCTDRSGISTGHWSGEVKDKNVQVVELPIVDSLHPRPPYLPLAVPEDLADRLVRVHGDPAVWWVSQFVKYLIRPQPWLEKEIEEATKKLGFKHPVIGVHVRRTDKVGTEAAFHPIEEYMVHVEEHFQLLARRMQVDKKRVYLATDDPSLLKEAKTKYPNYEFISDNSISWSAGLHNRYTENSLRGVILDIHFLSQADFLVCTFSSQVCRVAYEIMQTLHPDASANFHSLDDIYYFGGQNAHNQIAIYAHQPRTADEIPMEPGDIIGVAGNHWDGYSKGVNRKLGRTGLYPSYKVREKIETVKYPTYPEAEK

Row | Target | log2 fold change [1] | log2 fold change (filanesib) | log2 fold change (zotarolimus) | log2 fold change (idasanutlin) | log2 fold change (alisertib) | log2 fold change [2] | log2 fold change (gefitinib) | log2 fold change [3] | log2 fold change (lapatinib) | log2 fold change (pictilisib)
1 | GTF2E1 (UniProt P29083) | 0.042 | 0.01 | 0.004 | -0.032 | -0.026 | 0.06 | 0.013 | 0.012 | -0.037 | -0.002
2 | GTF3C5 isoform 3 (UniProt Q9Y5Q8) | -0.115 | -0.039 | 0.116 | -0.068 | 0.064 | 0.024 | -0.003 | -0.034 | 0.13 | -0.148
3 | GSTO1 (UniProt P78417) | -0.015 | -0.031 | -0.017 | -0.037 | -0.063 | -0.048 | -0.001 | 0.021 | 0.02 | -0.033
4 | GEMIN6 (UniProt Q8WXD5) | 0.001 | 0.005 | 0.154 | 0.071 | -0.019 | 0.006 | -0.003 | 0.096 | -0.077 | 0.064
5 | GABARAPL1 isoform 2 (UniProt Q9H0R8) | 0.053 | -0.054 | 0.024 | -0.112 | 0.024 | 0.007 | 0.021 | -0.01 | -0.026 | 0.115
6 | HIP1R (UniProt O75146) | -0.011 | -0.039 | -0.034 | -0.046 | 0.114 | 0.027 | -0.025 | 0 | -0.041 | -0.011
7 | GNAI3 (UniProt P08754) | -0.041 | -0.002 | -0.081 | -0.004 | -0.124 | 0.066 | 0.118 | -0.013 | 0.009 | 0.059
8 | FUCA1 (UniProt P04066) | -0.014 | -0.057 | -0.025 | -0.044 | -0.004 | -0.113 | 0.003 | 0.1 | 0.047 | 0
9 | HIC2 (UniProt Q96JB3) | -0.067 | 0.226 | -0.012 | 0.238 | -0.057 | -0.386 | -0.073 | -0.066 | 0.207 | -0.052
10 | GIGYF2 (UniProt Q6Y7W6) | 0.005 | 0.008 | 0.016 | 0 | -0.023 | 0.07 | -0.043 | -0.026 | -0.016 | -0.027
11 | HOOK3 (UniProt Q86VS8) | -0.074 | -0.108 | 0.001 | 0.036 | 0.07 | 0.014 | -0.006 | 0.018 | 0.032 | -0.021
12 | HEXB (UniProt P07686) | 0.012 | -0.092 | -0.042 | 0.018 | -0.058 | 0.017 | 0.005 | 0.044 | -0.001 | 0.021
13 | ICAM1 (UniProt P05362) | -0.018 | 0.132 | -0.038 | 0.042 | 0.002 | 0.08 | 0.029 | 0.104 | -0.028 | 0
14 | FOXO3 (UniProt O43524) | 0.027 | -0.069 | 0.083 | 0.154 | 0.149 | -0.067 |  | -0.068 | -0.106 | -0.09
15 | HIST2H3A (UniProt Q71DI3) | 0.037 | 0.268 | -0.167 | 0.508 | 0.001 | -0.106 | 0.061 | -0.367 | 0.065 | -0.021
16 | FERMT3 (UniProt Q86UX7) | 0.046 | -0.037 | 0.033 | -0.068 | -0.104 | 0 | -0.007 | 0.001 | -0.006 | 0.009
17 | GHDC (UniProt Q8N2G8) | -0.026 | -0.127 | 0.021 | 0.061 | -0.057 | -0.13 | 0.037 | 0.087 | 0.042 | 0.042
18 | GTF2A2 (UniProt P52657) | -0.067 | -0.043 | -0.006 | -0.036 | 0.018 | 0.044 | -0.028 | 0.032 | -0.042 | 0.041
19 | FBXO7 (UniProt Q9Y3I1) | 0.037 | -0.069 | -0.026 | -0.04 | -0.082 | 0.082 | -0.023 | 0.011 | -0.082 | 0.036
20 | IDI1 isoform 2 (UniProt Q13907) | -0.314 (active) | 0.026 | 0.033 | -0.006 | -0.003 | 0.007 | 0.024 | 0.039 | -0.014 | 0.089
21 | HPCAL1 (UniProt P37235) | -0.085 | -0.128 | -0.017 | -0.062 | 0.002 | -0.012 | -0.021 | 0.06 | -0.027 | 0.013
22 | FUT8 (UniProt Q9BYC5) | -0.156 | -0.043 | -0.019 | -0.066 | 0.022 |  | 0.084 | -0.03 |  | -0.032
23 | HMGN2 (UniProt P05204) | 0.01 | -0.043 | -0.048 | 0.041 | -0.028 | 0.073 | 0.046 | 0.09 | -0.051 | -0.264
24 | HIP1 (UniProt O00291) | 0.022 | -0.026 | 0.017 | -0.003 | -0.269 | 0.029 | 0.016 | 0.047 | 0.059 | 0
25 | GSTM4 (UniProt Q03013) | 0.027 | 0.103 | 0.084 | 0.031 | 0.061 | 0.084 | -0.056 | 0.068 | 0.031 | 0.022
26 | FDXR isoform 7 (UniProt P22570) | -0.005 | -0.122 | 0.021 | -0.179 | -0.019 | 0.06 | 0.048 | 0.074 | -0.057 | 0.201
27 | FKBP4 (UniProt Q02790) | 0.015 | -0.066 | 0.077 | -0.048 | -0.018 | 0.031 | 0.008 | 0.009 | -0.062 | 0.027
28 | HMGN1 (UniProt P05114) | 0.01 | 0.044 | -0.034 | 0.026 | -0.04 | 0.059 | -0.07 | 0.026 | -0.09 | -0.003
